Results filed as inconclusive are left out. A call without a number means that no potency is given here. Calls of active or inactive are those of the source. Unless noted, the call rests on the fitted dose curve; in most records, active means well fitted curve in the direction sought with a large enough effect; inconclusive means small, poorly fitted or top-dose-only effect, or another doubt; inactive means no such curve, though single readings can be large; an effect the other way counts as inactive or inconclusive.
How the values were obtained:
[1] = molecular target: Transient receptor potential cation channel subfamily V member 1 (Homo sapiens) (UniProt Q8NER1); test: HTS Assay for Compounds that Act as Enhancers of the Vanilloid Receptor 1 (AID 488979)
Method in brief: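 TRPV1 cells loaded with Fluo-8 calcium dye; compound added and Ca2+ signal (ex 480/em 520 nm) followed 3 min, then capsaicin at EC20 added and read 2 more min to detect enhancement.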

[2] = molecular target: Thyrotropin receptor (Homo sapiens) (UniProt P16473); test: qHTS Assay for Antagonists of the Thyroid Stimulating Hormone Receptor (AID 488980); further: series mostly up to about 58 µM
Method in brief: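 Inhibition of cAMP raised by EC80 TSH (4 nM final) was read by HTRF, with lysate cAMP competing against cAMP-d2 for cryptate antibody after 30 min at room temperature. The cells were transfected HEK293 held in phosphodiesterase inhibitor RO 20-1724 at 70 uM.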

[3] = molecular target: D(1A) dopamine receptor (Homo sapiens) (UniProt P21728); test: HTS Assay for Allosteric Agonists of the Human D1 Dopamine Receptor: Primary Screen for Agonists (AID 488981)
Method in brief: (§1)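 Tetracycline-induced HEK293 Trex D1 cells with forced coupling to calcium, loaded with no-wash calcium dye; kinetic fluorescence read 180 s after compound addition for agonism, then a further 180 s after an EC20 dopamine challenge for potentiation.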

[4] = molecular target: D(1A) dopamine receptor (Homo sapiens) (UniProt P21728); test: HTS Assay for Allosteric Agonists of the Human D1 Dopamine Receptor: Primary Screen for Potentiators (AID 488982)
Method in brief: as §1

[5] = Validation screen for small molecules that induce genotoxicity in human embryonic kidney (HEK293T) cells expressing luciferase-tagged ELG1 (AID 493106)
Method in brief: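 Reporter-gene quantitative HTS in HEK293T cells carrying luciferase-tagged ELG1, whose level climbs under genotoxic stress. Compound exposure lasts 16 hr at 37 °C before luciferase detection.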

[6] = molecular target: ATPase family AAA domain-containing protein 5 (Homo sapiens) (UniProt Q96QE3); test: Validation screen for small molecules that inhibit ELG1-dependent DNA repair in human embryonic kidney (HEK293T) cells expressing luciferase-tagged ELG1 (AID 493107);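 further: cells co-treated with the DNA-damaging agent 5-fluorouridine alongside compound; series mostly up to about 46 µM; inhibitors lower the ELG1-luciferase luminescence signal; nearly all actives have a fitted effect of over 70% in size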
Method in brief: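 Quantitative HTS in HEK293T cells carrying luciferase-tagged ELG1, stimulated with 5-fluorouridine alongside compound for 16 hr. Loss of luciferase signal marks inhibition of ELG1 response.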

[7] = molecular target: Thyrotropin-releasing hormone receptor (Homo sapiens) (UniProt P34981); test: qHTS for Small Molecule Agonists and Allosteric Enhancers of Human TRH Receptor: Validation Screen for Agonists (AID 493127;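 active means calcium activation more than 3 SD above the typical response in the agonist read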;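 further: intracellular calcium rise by fluo-8 fluorescence before TRH EC20 addition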); details: TRH receptor agonist cell assay; at 2 µM; stronger effect = higher value
Method in brief: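 Gq-coupled calcium mobilization in TRHR cells after compound addition, monitored kinetically with fluo-8 dye on an FDSS reader.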

[8] = Nrf2 qHTS screen for inhibitors: Validation (AID 493153; active means well fitted inhibition curve with a large enough effect in the main read-out, with a control signal flat, not every such curve was filed as active); details: Potency: luciferase luminescence; viability change: measured here: cytotoxicity max response
Method in brief: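 Dose-response validation uses reporter A549 cells with firefly luciferase under an antioxidant response element. Compounds stay on cells 18-24 h at 37°C, and luminescence indicates Nrf2-driven transcription.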

[9] = qHTS for Inhibitors of Cell Surface uPA Generation: Validation Assay (AID 493164);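 further: RAW 264.7 macrophage cells exposed to compound for 18 h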
Method in brief: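 RAW 264.7, 4000 cells/well, o/n plating; cpd 7-pt 1:5 dilution 2.45 nM–38.3 uM final; 18 h, 37 C/5% CO2; ATP-Lite, 5 s luminescence exposure.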

[10] = molecular target: Galactokinase (Homo sapiens) (UniProt P51570); test: qHTS Validation Assay for Inhibitors of Human Galactokinase (GALK) (AID 493189)
Method in brief: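 Inhibition was measured as remaining ATP, detected by luciferase luminescence after a 1 h room-temperature reaction. Final conditions: 5 nM GALK, 100 uM galactose, 35 uM ATP, pH 8.0 HEPES buffer.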

[11] = Validation screen for small molecules that induce DNA re-replication in SW480 colon adenocarcinoma cells (AID 504364)
Method in brief: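 Cells are treated 48 hr with test compound, stained 40 min with Hoechst at 37 C, and scanned for nuclear fluorescence; compounds inducing re-replication increase nuclei with elevated intensity.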

[12] = molecular target: Peptidyl-prolyl cis-trans isomerase NIMA-interacting 1 (Homo sapiens) (UniProt Q13526); test: qHTS Validation Assay to Find Inhibitors of Pin1 (AID 504536; active means well fitted inhibition curve with a large enough effect in the polarisation, with a control signal flat, not every such curve was filed as active; the % refers to the polarisation)
Method in brief: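 Fluorescence polarization competition: compounds (titration) displace HiFluor-488-labeled Pin1-1b peptide from Pin1 (0.3 uM final) in pH 7.5 HEPES buffer with DTT, 10 min at room temperature; %Activity normalized to no-enzyme wells, curves fitted.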

[13] = molecular target: Phosphoglycerate kinase, glycosomal (Trypanosoma brucei brucei) (UniProt P07378); test: qHTS Validation Assay to Find Inhibitors of Phosphoglycerate Kinase (AID 504547)
Method in brief: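 PGK activity was coupled to GAPDH (100nM final), which generates the unstable substrate 1,3-bisphosphoglycerate in-well. Reactions ran 60 minutes at room temperature in 100mM TEA pH 7.6, 5mM MgCl2, 0.01% Tween-20, then Kinase-Glo Plus luminescence was read.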

[14] = molecular target: phosphoglycerate mutase (Leishmania major) (UniProt Q4Q090); test: qHTS Validation Assay to Find Inhibitors of Phosphoglycerate Mutase (AID 504548); details: Potency: inhibition qHTS; further: series mostly up to about 58 µM
Method in brief: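 Luminescent end-point read-out via Kinase-GloPlus after a 10-minute development. Reaction: 1.25nM Leishmania major PGAM with substrate and compound, 45 minutes at room temperature in TEA buffer (pH 7.6) with MgCl2 and Tween-20.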

[15] = molecular target: Ubiquitin carboxyl-terminal hydrolase 1 (Homo sapiens) (UniProt O94782); test: Inhibitors of USP1/UAF1: Pilot qHTS (AID 504865);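 further: rhodamine fluorescence freed from ubiquitin-rhodamine substrate followed over time; top concentration of the series differs between compounds; nearly all actives have a fitted effect of over 35% in size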
Method in brief: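 Deubiquitinase activity followed as kinetic rhodamine fluorescence release from 150 nM Ub-Rho. 1 nM USP1/UAF1 with compound, after 15 min room-temperature preincubation, in HEPES pH 7.8 buffer containing TCEP, EDTA, BSA and Tween-20.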

[16] = qHTS for Inhibitors of ATXN expression: Validation of Cytotoxic Assay (AID 588349);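 further: cells exposed to compound for 72 hr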
Method in brief: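 HEK293, compound dose series, 72 hr / 37 degrees C; viability via CellTiter Glo (intracellular ATP).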

[17] = qHTS for Inhibitors of ATXN expression: Validation (AID 588378); further: series mostly up to about 57 µM; nearly all actives have a fitted effect of over 75% in size
Method in brief: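 Luciferase luminescence (Bright-Glo) from an ATXN2-FFLuc HEK293 line after 24 h compound exposure at 37 °C, preceded by a CellTiter-Fluor fluorescence viability read. Serial dilutions of a reference ATXN2 inhibitor and a luciferase inhibitor served as controls.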

[18] = molecular target: D(1A) dopamine receptor (Homo sapiens) (UniProt P21728); test: HTS Assay for Allosteric Agonists of the Human D1 Dopamine Receptor: Primary Screen for Antagonists (AID 488983);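 further: calcium flux response to an EC80 dopamine challenge measured with no-wash dye; nearly all actives have a fitted effect of over 65% in size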; further: potency means the concentration at half of the fitted maximal effect
Method in brief: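 Screening of inducible HEK293 T-REx D1 cells: compound first, EC80 dopamine 180 s later, each phase read kinetically for calcium over 180 s.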

[19] = molecular target: ATP-dependent 6-phosphofructokinase (Trypanosoma brucei brucei) (UniProt O15648); test: qHTS Assay to Find Inhibitors of T. brucei phosphofructokinase: hit validation (AID 492961);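 further: luminescence reports ADP formed as PFK phosphorylates fructose-6-phosphate with ATP; series mostly up to about 51 µM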
Method in brief: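 Inhibition of parasite PFK is measured as reduced ADP formation, quantified via luciferase after ATP depletion. Assay used 0.1 mM ATP, 0.5 mM F6P, 1.25 nM enzyme, 45 min incubation.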

Sequence of D(1A) dopamine receptor (Homo sapiens) (P21728 whole entry, looked up): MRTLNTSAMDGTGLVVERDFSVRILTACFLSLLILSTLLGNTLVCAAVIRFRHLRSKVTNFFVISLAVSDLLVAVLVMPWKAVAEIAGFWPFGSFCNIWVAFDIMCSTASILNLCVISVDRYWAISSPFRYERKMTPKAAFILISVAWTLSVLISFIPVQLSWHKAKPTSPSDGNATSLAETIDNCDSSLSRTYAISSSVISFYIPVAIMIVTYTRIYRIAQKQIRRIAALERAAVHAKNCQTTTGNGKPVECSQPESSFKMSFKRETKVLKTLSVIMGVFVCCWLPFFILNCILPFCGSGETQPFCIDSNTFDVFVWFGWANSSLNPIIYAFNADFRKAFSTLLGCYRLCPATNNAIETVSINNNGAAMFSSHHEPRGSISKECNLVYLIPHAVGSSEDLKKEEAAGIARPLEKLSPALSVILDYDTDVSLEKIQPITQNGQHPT
Sequence of Ubiquitin carboxyl-terminal hydrolase 1 (Homo sapiens) (O94782 whole entry, looked up): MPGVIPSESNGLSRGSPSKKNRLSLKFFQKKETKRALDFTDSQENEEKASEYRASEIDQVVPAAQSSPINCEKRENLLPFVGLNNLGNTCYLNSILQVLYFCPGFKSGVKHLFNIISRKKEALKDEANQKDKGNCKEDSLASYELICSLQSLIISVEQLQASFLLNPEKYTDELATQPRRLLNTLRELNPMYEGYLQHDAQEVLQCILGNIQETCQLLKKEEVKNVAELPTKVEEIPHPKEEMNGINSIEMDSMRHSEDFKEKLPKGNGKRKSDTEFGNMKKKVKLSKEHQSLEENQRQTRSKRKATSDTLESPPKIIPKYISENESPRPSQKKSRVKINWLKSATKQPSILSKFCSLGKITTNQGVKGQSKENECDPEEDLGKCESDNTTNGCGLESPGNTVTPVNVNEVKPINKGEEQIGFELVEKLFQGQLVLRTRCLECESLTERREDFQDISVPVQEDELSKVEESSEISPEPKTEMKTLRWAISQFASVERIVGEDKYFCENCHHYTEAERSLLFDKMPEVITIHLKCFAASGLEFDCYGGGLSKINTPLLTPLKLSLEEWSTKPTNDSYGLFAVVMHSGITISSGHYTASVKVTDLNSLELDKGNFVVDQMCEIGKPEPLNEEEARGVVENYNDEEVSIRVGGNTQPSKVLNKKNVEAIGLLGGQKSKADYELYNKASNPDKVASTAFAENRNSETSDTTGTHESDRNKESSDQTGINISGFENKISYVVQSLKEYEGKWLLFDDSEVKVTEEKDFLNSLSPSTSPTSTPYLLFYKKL
Sequence of phosphoglycerate mutase (Leishmania major) (Q4Q090 1-553): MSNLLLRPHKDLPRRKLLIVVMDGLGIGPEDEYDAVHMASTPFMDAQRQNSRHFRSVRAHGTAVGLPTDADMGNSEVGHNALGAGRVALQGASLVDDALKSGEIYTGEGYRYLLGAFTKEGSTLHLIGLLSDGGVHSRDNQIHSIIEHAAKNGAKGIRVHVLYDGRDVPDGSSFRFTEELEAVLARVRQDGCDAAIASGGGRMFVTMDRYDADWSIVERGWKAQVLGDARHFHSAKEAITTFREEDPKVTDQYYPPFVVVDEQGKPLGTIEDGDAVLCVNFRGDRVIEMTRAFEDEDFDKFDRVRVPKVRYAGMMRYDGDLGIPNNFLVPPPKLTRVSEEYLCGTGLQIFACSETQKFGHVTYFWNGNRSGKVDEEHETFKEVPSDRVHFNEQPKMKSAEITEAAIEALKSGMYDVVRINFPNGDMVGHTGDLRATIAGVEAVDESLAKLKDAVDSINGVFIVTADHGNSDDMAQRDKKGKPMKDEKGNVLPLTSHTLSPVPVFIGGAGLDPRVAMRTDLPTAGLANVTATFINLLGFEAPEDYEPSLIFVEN
Sequence of Galactokinase (Homo sapiens) (P51570 whole entry, looked up): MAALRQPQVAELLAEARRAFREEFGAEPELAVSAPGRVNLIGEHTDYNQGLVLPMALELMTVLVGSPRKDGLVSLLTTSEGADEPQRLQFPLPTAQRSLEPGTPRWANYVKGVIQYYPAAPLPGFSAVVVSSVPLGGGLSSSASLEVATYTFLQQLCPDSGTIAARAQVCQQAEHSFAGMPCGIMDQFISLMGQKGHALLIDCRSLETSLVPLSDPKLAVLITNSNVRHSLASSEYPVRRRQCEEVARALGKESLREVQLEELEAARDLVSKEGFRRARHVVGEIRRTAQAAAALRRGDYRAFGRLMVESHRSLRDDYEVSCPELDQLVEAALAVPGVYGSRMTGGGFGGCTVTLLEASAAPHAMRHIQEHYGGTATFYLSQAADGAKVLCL
Sequence of ATPase family AAA domain-containing protein 5 (Homo sapiens) (Q96QE3 whole entry, looked up, the tested form may be a part): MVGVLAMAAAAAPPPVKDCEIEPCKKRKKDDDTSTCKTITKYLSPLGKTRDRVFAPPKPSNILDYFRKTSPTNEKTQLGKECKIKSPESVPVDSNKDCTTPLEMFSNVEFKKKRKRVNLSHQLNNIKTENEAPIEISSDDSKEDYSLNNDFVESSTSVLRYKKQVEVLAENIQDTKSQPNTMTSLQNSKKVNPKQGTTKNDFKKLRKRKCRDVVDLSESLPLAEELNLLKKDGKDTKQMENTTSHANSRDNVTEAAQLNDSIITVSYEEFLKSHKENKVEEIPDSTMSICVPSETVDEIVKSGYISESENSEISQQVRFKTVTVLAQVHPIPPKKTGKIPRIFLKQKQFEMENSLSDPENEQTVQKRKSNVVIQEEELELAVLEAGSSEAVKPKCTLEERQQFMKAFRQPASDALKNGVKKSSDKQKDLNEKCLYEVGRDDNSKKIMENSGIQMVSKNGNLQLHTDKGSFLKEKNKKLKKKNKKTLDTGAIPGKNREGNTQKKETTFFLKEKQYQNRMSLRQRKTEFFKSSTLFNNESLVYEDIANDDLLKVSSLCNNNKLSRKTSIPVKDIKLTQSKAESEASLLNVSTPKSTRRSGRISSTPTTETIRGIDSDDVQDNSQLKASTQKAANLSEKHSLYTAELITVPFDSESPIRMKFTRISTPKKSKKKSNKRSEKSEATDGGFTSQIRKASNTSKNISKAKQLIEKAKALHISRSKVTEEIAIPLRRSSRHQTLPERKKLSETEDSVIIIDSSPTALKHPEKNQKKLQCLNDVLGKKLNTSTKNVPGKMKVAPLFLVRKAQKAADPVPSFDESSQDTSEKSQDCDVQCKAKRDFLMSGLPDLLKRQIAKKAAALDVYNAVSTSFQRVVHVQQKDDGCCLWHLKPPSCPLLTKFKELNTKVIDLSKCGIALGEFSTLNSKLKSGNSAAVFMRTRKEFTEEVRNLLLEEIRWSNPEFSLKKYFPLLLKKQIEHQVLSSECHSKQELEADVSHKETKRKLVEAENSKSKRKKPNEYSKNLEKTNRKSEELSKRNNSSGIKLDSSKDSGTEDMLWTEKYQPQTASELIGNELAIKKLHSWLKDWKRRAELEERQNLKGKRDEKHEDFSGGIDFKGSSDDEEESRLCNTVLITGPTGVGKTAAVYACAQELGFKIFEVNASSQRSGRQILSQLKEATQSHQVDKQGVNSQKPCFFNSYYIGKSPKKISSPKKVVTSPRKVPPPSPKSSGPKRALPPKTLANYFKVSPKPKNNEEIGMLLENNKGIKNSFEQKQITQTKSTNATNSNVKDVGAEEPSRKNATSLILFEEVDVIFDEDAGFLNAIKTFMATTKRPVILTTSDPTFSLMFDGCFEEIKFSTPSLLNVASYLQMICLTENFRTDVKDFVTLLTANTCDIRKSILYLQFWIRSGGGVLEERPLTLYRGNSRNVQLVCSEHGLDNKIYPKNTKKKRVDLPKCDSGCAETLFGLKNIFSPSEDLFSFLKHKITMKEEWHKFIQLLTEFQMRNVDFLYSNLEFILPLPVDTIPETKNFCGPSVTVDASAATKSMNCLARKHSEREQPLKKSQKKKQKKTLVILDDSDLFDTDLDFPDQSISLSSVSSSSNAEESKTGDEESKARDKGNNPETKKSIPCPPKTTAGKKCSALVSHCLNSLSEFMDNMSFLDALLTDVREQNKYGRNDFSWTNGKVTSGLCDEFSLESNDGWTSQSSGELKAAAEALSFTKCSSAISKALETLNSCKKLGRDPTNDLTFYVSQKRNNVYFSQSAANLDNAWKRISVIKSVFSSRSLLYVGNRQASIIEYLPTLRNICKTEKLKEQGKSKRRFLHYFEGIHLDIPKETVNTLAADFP
Sequence of Phosphoglycerate kinase, glycosomal (Trypanosoma brucei brucei) (P07378 whole entry, looked up): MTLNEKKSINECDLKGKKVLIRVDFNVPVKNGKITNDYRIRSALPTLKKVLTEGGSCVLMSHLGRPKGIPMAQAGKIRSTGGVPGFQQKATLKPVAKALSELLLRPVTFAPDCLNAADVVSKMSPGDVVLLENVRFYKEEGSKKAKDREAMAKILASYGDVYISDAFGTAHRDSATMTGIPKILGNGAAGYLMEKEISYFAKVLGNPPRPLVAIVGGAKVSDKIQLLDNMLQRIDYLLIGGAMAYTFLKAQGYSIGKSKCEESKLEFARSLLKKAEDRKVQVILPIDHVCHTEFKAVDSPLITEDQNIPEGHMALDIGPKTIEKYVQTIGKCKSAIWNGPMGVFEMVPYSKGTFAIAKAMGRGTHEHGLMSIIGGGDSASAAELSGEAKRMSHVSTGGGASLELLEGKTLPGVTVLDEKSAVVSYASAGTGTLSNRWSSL
Sequence of Peptidyl-prolyl cis-trans isomerase NIMA-interacting 1 (Homo sapiens) (Q13526 whole entry, looked up): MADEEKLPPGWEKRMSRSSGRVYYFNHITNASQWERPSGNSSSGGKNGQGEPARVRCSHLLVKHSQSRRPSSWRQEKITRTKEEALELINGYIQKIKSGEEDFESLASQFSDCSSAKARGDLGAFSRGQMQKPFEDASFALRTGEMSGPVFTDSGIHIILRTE
Sequence of Thyrotropin-releasing hormone receptor (Homo sapiens) (P34981 whole entry, looked up): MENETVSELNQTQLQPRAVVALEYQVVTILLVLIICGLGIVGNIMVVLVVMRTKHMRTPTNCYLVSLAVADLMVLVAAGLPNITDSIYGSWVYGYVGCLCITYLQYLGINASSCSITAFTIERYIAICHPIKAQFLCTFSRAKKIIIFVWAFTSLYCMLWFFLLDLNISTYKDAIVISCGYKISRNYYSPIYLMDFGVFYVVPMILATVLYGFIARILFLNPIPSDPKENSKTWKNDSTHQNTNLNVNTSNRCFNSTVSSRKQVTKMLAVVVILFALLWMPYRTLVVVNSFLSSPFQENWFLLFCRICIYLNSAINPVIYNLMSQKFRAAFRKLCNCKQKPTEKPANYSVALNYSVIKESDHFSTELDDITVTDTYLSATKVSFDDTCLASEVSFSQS

Compound | outcome [1] | outcome [2] | Potency [3] | Potency [4] | Potency [5] | Potency [6] | activation [7] | Potency [8] | viability change [8] | outcome [9] | Potency [10] | Potency [11] | Potency [12] | Potency [13] | Potency [14] | Potency [15] | Potency [16] | Potency [17] | Potency [18] | outcome [19]
CCN(c1nc(N)c(C(=O)N=C(N)N)nc1Cl)C(C)C | inactive | inactive | inactive | inactive | inactive | inactive | 2.31% (inactive) | inactive | -6.66% | inactive | inactive | inactive | inactive | inactive | inactive | inactive | inactive | inactive |  | 
Cn1c(=O)c2[nH]c(C3CCCC3)nc2n(C)c1=O | inactive | inactive | inactive | inactive | inactive | inactive | 0.125% (inactive) | inactive | 1.08% | inactive | inactive | inactive | inactive | inactive | inactive | inactive | inactive | inactive |  | 
C=CC1(C)CC(=O)C2(O)C(C)(O1)C(OC(C)=O)C(O)C1C(C)(C)CCC(O)C12C (stereo not drawn) | inactive | inactive | inactive | inactive |  |  |  | inactive | 4.77% | inactive | inactive | inactive | inactive | inactive |  | inactive | inactive | inactive | inactive | 
NC(=Nc1ccccc1)NC(=O)c1nc(Cl)c(N)nc1N | inactive | inactive | inactive | inactive |  |  | 0.312% (inactive) | inactive | -16.8% | inactive | inactive |  | inactive | inactive |  | inactive |  | inactive | 12.6 µM (active) | 
O=C(O)C1=CCCN(CCON=C(c2ccccc2)c2ccccc2)C1 | inactive | inactive | inactive | inactive |  | inactive | -3% (inactive) | inactive | 4.51% | inactive | inactive | inactive | inactive | inactive | inactive | inactive | inactive | inactive | inactive | 
CCCCCCCCCCCCCCCCCCOC[C@H](COP(=O)([O-])OCC[N+](C)(C)C)OC | inactive | inactive | inactive | inactive |  | inactive | 0.938% (inactive) |  |  | inactive |  | inactive | inactive | inactive | inactive | inactive |  | inactive |  | inactive
OC[C@H]1O[C@@H](n2cnc3cncnc32)[C@H](O)[C@@H]1O | inactive | inactive | inactive | inactive |  |  | 1.44% (inactive) | inactive | 10.1% | inactive | inactive | inactive | inactive | inactive |  | inactive | inactive | inactive | inactive | 

— PubChem BioAssay (NCATS)
